Results published in the supplement of paper PMC10127200.
Where a name gives a salt, the structure may show the parent alone.

Key:
Experiment in all cases: Euclidean distance of Cell Painting phenotypic profile (signed KS, 77 features) to DMSO centroid (dimensionless distance); 5 or 10 uM (library dependent); higher = stronger phenotypic change vs DMSO (phenoactivity)
Details in all cases: 48 h
786-O = tested on: 786-O
How it was run: (§1)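 Five cancer lines, together with a healthy fibroblast line, received library compounds for 48 h at a library-dependent 10 or 5 uM and 0.1% DMSO final. Harmony then derived 77 features from confocal 20X images (9 fields/well) of the stained cells, scoring each as a signed Kolmogorov-Smirnov statistic against same-plate vehicle wells. After plate-position correction, correlation weighting and replicate averaging at the top dose, phenoactivity was taken as each profile's Euclidean distance to the median vehicle profile.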

A549 = tested on: A549
How it was run: as §1

DU145 = tested on: DU145
How it was run: as §1

FB = tested on: FB
How it was run: as §1

HEPG2 = tested on: HEPG2
How it was run: as §1

OVCAR4 = tested on: OVCAR4
How it was run: as §1

SMILES	Euclidean distance (786-O)	Euclidean distance (A549)	Euclidean distance (DU145)	Euclidean distance (FB)	Euclidean distance (HEPG2)	Euclidean distance (OVCAR4)
CCCCCCCC(=O)N[C@H](CN1CCCC1)[C@H](O)c1ccc2c(c1)OCCO2 [Eliglustat]	0.75	1.58	1.05	1.48	1.2	1.06
Cc1cc(Cl)ccc1OCCCC(=O)NO [Droxinostat]	1.32	1.68	0.991	1.3	1.07	0.782
COc1cnc(NS(=O)(=O)c2ccc(N)cc2)nc1 [Sulfameter]	1.33	1.11	0.768	1.28	1.49	1.5
COC(=O)C1=C(C)NC(C)=C(C(=O)OC(C)C)C1c1cccc2nonc12 (stereo unspecified) [Isradipine]	1.36	1.33	1.21	1.42	1.56	1.1
CN1CCN(C2=Nc3ccccc3Oc3ccc(Cl)cc32)CC1 [Loxapine Succinate]	0.937	0.901	1.33	0.885	0.582	0.838
COCC(=O)Nc1c(I)c(C(=O)NCC(O)CO)c(I)c(C(=O)N(C)CC(O)CO)c1I (stereo unspecified) [Iopromide]	1.53	0.999	0.749	1.04	0.445	1.07
CCCOc1ccc(C(=O)OCCN(CC)CC)cc1N [Proparacaine HCl]	1.06	1.11	1.7	1.27	0.765	1.27
COc1ccc(-c2nc3cc(C4=NNC(=O)CC4C)ccc3[nH]2)cc1 (stereo unspecified) [Pimobendan]	1.43	1.4	1.01	1.27	1.2	1.02
COC(=O)N[C@@H](C)CNc1nccc(-c2cn(C(C)C)nc2-c2cc(Cl)cc(NS(C)(=O)=O)c2F)n1	2.13	1.78	1.47	2.67	3.02	1.86
CN1CCN(c2ccc(C(=O)Nc3n[nH]c4ccc(Cc5cc(F)cc(F)c5)cc34)c(NC3CCOCC3)c2)CC1 [Entrectinib (RXDX-101)]	5.06	3.73	4.31	5.6	5.43	4.97
O=C(O)CCC(=O)OC[C@@H](NC(=O)C(Cl)Cl)[C@H](O)c1ccc([N+](=O)[O-])cc1 [Chloramphenicol sodium succinate]	1.83	1.28	0.814	0.919	0.53	1.07
CC[C@H](CO)Nc1nc(NCc2ccccc2)c2ncn(C(C)C)c2n1 [Roscovitine (Seliciclib.CYC202)]	2.13	2.16	1.28	1.32	1.82	1.84
C[C@H](NC(=O)CCc1nc2ccccc2c(=O)[nH]1)c1ccccc1	1.42	1.74	1.13	1.04	1.15	1.27
CC(=O)NS(=O)(=O)c1ccc(N)cc1 [Sulfacetamide]	1.08	0.619	1.45	1.07	0.298	1.01
Nc1ccccc1NC(=O)c1ccc(CNC(=O)OCc2cccnc2)cc1 [Entinostat (MS-275)]	3.47	2.57	2.22	3.25	2.93	2.57
Cc1cccc(C)c1NC(=O)C1CCCCN1C (stereo unspecified) [Mepivacaine HCl]	1.26	0.773	0.454	1.28	0.483	0.914
C[C@H]1[C@H](OC(=O)CCC(=O)O)O[C@@H]2O[C@@]3(C)CC[C@H]4[C@H](C)CC[C@@H]1[C@@]24OO3 [Artesunate]	1.44	2.06	1.01	1.66	1.03	1.88
COC(=O)[C@@H]1CC2=CC(=O)CC[C@]2(C)[C@@]23O[C@@H]2C[C@@]2(C)[C@@H](CC[C@@]24CCC(=O)O4)[C@H]13 [Eplerenone]	1.18	0.666	0.81	0.974	1.38	0.746
N[C@@H]1CCCC[C@H]1N.O=C([O-])C(=O)[O-].[Pt+2] [Eloxatin]	3.84	3.01	1.15	3.29	2.14	3.55
CCOC(=O)c1ccc(NC2CCCCC2)c(N)c1 [Ferrostatin-1 (Fer-1)]	0.915	1.54	1.71	1.18	0.921	1.09
Cc1cnc(C(=O)N[C@H]2CCCCC/C=C\[C@@H]3C[C@@]3(C(=O)NS(=O)(=O)C3CC3)NC(=O)[C@@H]3C[C@@H](Oc4nc5ccccc5c5ccccc45)CN3C2=O)cn1 [Paritaprevir (ABT-450)]	1.48	1.53	1.52	1.17	0.513	1.39
CCn1c(=O)c(-c2cc(NC(=O)Nc3ccccc3)c(F)cc2Br)cc2cnc(NC)cc21 [Ripretinib (DCC-2618)]	2.86	3.27	2.91	3.89	2.27	3.18
Cc1csc(-c2nnc(Nc3ccc(Oc4ncccc4-c4ccnc(N)n4)cc3)c3ccccc23)c1	3.06	3.22	2.83	2.44	2.61	3.01
CC1(C)OCCn2c1nc1c(N3CCOCC3)nc(-c3cnc(N)nc3)nc12	2.79	2.94	2.05	4.44	2.32	2.93
COC(=O)[C@H](c1ccccc1Cl)N1CCc2sccc2C1 [Clopidogrel]	2.53	2.3	2.44	2.99	1.3	2.4
CNCc1ccc(C)c(NC(=O)c2ccc(Nc3nc(-c4ccccc4)c4ccccc4n3)cc2)c1	5.12	4.68	3.37	4.9	5.84	4.54
